A selection: hits, their analogues and other compounds. The true share with any hit is near 5.7%.
PI5P4Ka inh: qHTS for Inhibitors of phosphatidylinositol 5-phosphate 4-kinase (PI5P4K); hit rate 1.2% among 330,000; Phosphatidylinositol 5-phosphate 4-kinase type-2 alpha (Homo sapiens), P48426; max response, %; PI5P4Kalpha enzyme, ADP-Glo luminescence, 60 min; stronger effect = lower value; AID 652105, 2013; active = max response of -50% or lower; inconclusive = between -30% and -50%; inactive = -30% or higher; note: value at the top dose of about 77 µM; % is set by controls: 0 for no effect and ±100 for the full control effect
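Single end-point luminescence (ADP-Glo) quantified ADP from PI5P4Kalpha turnover; ATP 5 microM final, 1 h at RT, 0.1% CHAPS and 0.28 mM EGTA in HEPES pH 7.4.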
JMJD2A Tudor: qHTS Assay for Inhibitors of JMJD2A-Tudor Domain. Potency, µM (titrated, usually from 114 µM), without a hit: at the top dose activity change, negative = inhibition, hits mostly inhibitors. hit rate 4.4% among 390,000. AlphaScreen JMJD2A-Tudor / H3K4me3 peptide binding; note: potency is the fitted concentration of half-maximal effect; % is set by controls: 0 for no effect and ±100 for the full control effect; nearly all actives have a fitted effect of over 50% in size
L3MBTL1 inh: qHTS Assay for the Inhibitors of L3MBTL1. Lethal(3)malignant brain tumor-like protein 1 (Homo sapiens), Q9Y468. AlphaScreen L3MBTL1–H3K9me1 peptide binding. Potency, µM (series often up to 57.1 µM), inactives show at the top dose activity, negative = inhibition, most hits filed as inhibitors. hit rate 0.66% among 230,000. AID 485360, 2010; note: potency is the fitted concentration of half-maximal effect; % is set by controls: 0 for no effect and ±100 for the full control effect; nearly all actives have a fitted effect of over 60% in size
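L3MBTL1 50 nM + b-AHA-H3(1-15)K9me1 75 nM, 30 min RT; compound added, 30 min RT; streptavidin donor/Ni-chelate acceptor beads 10 ug/mL each final, 30 min RT dark; AlphaScreen read.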
BAZ2B inh: qHTS Assay for Inhibitors of BAZ2B; Bromodomain adjacent to zinc finger domain protein 2B (Homo sapiens), Q9UIF8; AlphaScreen BAZ2B-H3K14Ac peptide displacement; Potency, µM (series often up to 114 µM), without a hit: at the highest dose activity change, negative = inhibition, usual class: inhibitors; hit rate 4.4% among 360,000; AID 504333, 2011; note: potency is the fitted concentration of half-maximal effect; % is set by controls: 0 for no effect and ±100 for the full control effect; nearly all actives have a fitted effect of over 60% in size
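AlphaScreen luminescence quantifies BAZ2B engagement of H3K14Ac peptide; the protein and biotinylated peptide are both at 50 nM final, buffer PBS pH 7.4 with 0.01% Tween-20, all steps at room temperature.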
JMJD2E inh: qHTS Assay for Inhibitors of Human Jumonji Domain Containing 2E (JMJD2E); Potency, µM (top dose mostly 57.1 µM), inactives show top-dose activity change, negative = inhibition, hits mostly inhibitors; AID 2147, 2009; hit rate 1.6% among 230,000; Lysine-specific demethylase 4E (Homo sapiens), B2RXH2; JMJD2E catalytic domain, FDH-coupled NADH fluorescence (FDH is formaldehyde dehydrogenase); active = well fitted inhibition curve with a large enough effect, not every such curve was filed as active; inconclusive = small, poorly fitted or top-dose-only effect, or another doubt; inactive = no such curve, though single readings can be large or run the other way;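 note: potency is the fitted concentration of half-maximal effect; 0% = wells with enzyme and -100% = buffer wells without enzyme; nearly all actives have a fitted effect of over 50% in size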
HP1b binding inh: HTS for Inhibitors of HP1-beta Chromodomain Interactions with Methylated Histone Tails | hit rate 0.56% among 390,000 | Chromobox protein homolog 1 (Homo sapiens), P83916 | Potency, µM (highest dose often 114 µM), for inactives: at the top dose activity change, negative = inhibition, hits mostly inhibitors | AlphaScreen HP1-beta / biotin-H3K9me3 peptide binding; note: potency is the fitted concentration of half-maximal effect; nearly all actives have a fitted effect of over 70% in size
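Compound inhibition of the preformed complex between 50 nM HP1-beta and 50 nM biotinylated H3K9me3 peptide was read by AlphaScreen. Buffer was PBS pH 7.4 with 0.01% Tween-20. Incubations ran 30 min at room temperature, with 10 ug/mL donor/acceptor beads.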
* marks the source's active call; other numbers are inactive results; ? = inconclusive; / = no result given; [ ] = dose if it differs, or a comment. Unless noted, calls come from the whole dose curve; as a rule, active = well fitted inhibition curve with a large enough effect; inconclusive = small, poorly fitted or top-dose-only effect; inactive = no such curve, though single readings can be large or run the other way.

SMILES | PI5P4Ka inh | JMJD2A Tudor | L3MBTL1 inh | BAZ2B inh | JMJD2E inh | HP1b binding inh
Cc1ccc(C)c(N(C)C(=O)Cc2c(C(=O)O)[nH]c3ccc(Cl)cc23)c1 | / | -19.5% | / | -16.0% | / | -9.7%
CCOc1cccc(CN2CCC(n3nccc3NC(=O)CCCc3ccccc3)CC2)c1 | -3.1 | ? | / | 17.4% | / | 10.7%
CS(=O)(=O)N1Cc2ccccc2CC1C(=O)O (configuration not stated) | -9.1 | -10.9% | -18.0% | ? | 1.6% | 8.4%
CCOC1=C/C(=C/c2c(N)n3nc(CC(=O)N4CCCCC4)sc3nc2=O)C=CC1=O | -66.0* | ? | / | ? | / | 10.3%
Cc1cccc(NC(=S)NNC(=O)c2nn(C)cc2Cl)c1 | -1.3 | -29.1% | -7.5% | 3.0%[57.1 µM] | 31.6µM* | 19.6%
COC(=O)c1c(-c2cccs2)csc1NC(=O)c1ccc(C(C)(C)C)cc1 | / | ? | / | -11.4% | / | -12.9%
c1ccc(CNc2ccc3ccccc3n2)nc1 | / | 8.91µM* | -3.9% | -5.1% | ? | 7.7%
COc1ccc2c(c1)c(CC(=O)NCc1ccc3c(c1)OCO3)c(C)n2C(=O)c1ccc(Cl)cc1 | / | / | / | / | -16.9% | /
O=C(Nc1cccc2ccccc12)c1ccc([N+](=O)[O-])cc1 | -1.6 | 3.7% | 19.0% | -35.2% | / | 17.2%
COc1ccc(Nc2nc(NCc3ccco3)nc(N/N=C/c3ccc(O)cc3)n2)cc1 | -25.8 | ? | ? | 22.4µM* | 0.0% | -15.2%
COC(=O)/C=C1/S/C(=N/NC(=O)c2ccccc2C)NC1=O | 1.7 | ? | / | 56.2µM* | ? | 37.9%
O=C(CCCCCNC(=O)c1ccccc1)N/N=C/c1ccc(O)cc1O | -5.0 | -12.5% | 10.1% | -5.4% | 20µM* | 27.9%
CCCNC(=O)C1(C)CCN(C(=O)c2cc(C)nn2C(C)(C)C)C1 (configuration not stated) | 5.0 | / | / | / | / | /
O=C(NN=Cc1c[nH]c2ccccc12)NN=Cc1c[nH]c2ccccc12 | -88.6* | / | / | / | / | /
O=C(OCC#CCSc1nnc(-c2ccccc2Cl)o1)c1ccc(F)cc1 | / | 54.4% | / | / | / | /
CCOc1cc(/C=C2\SC(=S)N(NS(=O)(=O)c3ccccc3)C2=O)ccc1O | -66.9* | -26.8% | / | ? | / | 2.5%
Nc1ccc(N2CCCCC2)c2nonc12 | -13.8 | 56.2µM* | ? | 25.1µM* | -3.0% | ?
CN(C)S(=O)(=O)c1cccc(-c2csc(N/N=C/c3ccco3)n2)c1 | ? | ? | -25.8% | 35.5µM* | -24.1% | ?
CCCCCCNC(=O)N[C@@H](C(=O)NCCC[C@H]1CN2C(=NC[C@@H]2Cc2ccccc2)N1CCc1cccc(OC)c1)C(C)C | -82.9* | 5.01µM* | / | 25.1µM* | ? | ?
Cc1ccccc1N/N=C/c1sc(=O)n(Cc2cccc(C(=O)O)c2)c1Cl | ? | 10µM* | / | 44.7µM* | ? | -21.7%
O=[N+]([O-])c1ccccc1N/N=C/c1c[nH]c2ccccc12 | 11.7 | 11.2µM* | ? | 10µM* | 0.2% | 12.6µM*
COc1ccc(NC(=O)CSc2ncnc3sc(C)cc23)cc1 | -0.1 | -18.9% | / | -12.6% | / | -15.4%
CCn1c2cc(C)sc2c2cnn(Cc3ccccc3F)c(=O)c21 | / | 13.7% | / | / | / | /
Cc1ccccc1/C=N/n1c(-c2ccccn2)n[nH]c1=S | -2.9 | 3.16µM* | 22.4µM* | 8.91µM* | -14.5% | -16.0%
CCOC(=O)c1c(C)oc2cc(Cl)c(O)c(CN(C)C)c12 | 1.7 | ? | -10.3% | -17.4% | -12.9% | -20.3%
SMILES | PI5P4Ka inh | JMJD2A Tudor | L3MBTL1 inh | BAZ2B inh | JMJD2E inh | HP1b binding inh
Nc1cccnc1Oc1ccccc1F | 7.1 | -9.7% | 3.3% | -4.5% | -3.6% | 0.5%
c1cnc(N2CCN(Cc3c[nH]c4ccccc34)CC2)nc1 | 10.9 | -22.2% | -7.1% | -7.7% | -0.6% | 5.5%
CCOC(=O)c1c(NC(=O)CSc2ccccc2C(=O)O)sc(C)c1C | -23.6 | -30.1% | -20.9% | 50.1µM* | -2.6% | -1.1%
Cc1cc(C)cc(NC(=O)c2cc(S(=O)(=O)N3CCC(C)CC3)cn2C)c1 | / | -20.1% | / | 7.2% | / | 17.8%[57 µM]
CCCN(CCC)CCCNC(=O)c1cc2c(=O)oc3ccc(C)cc3c2s1 | / | -17.8% | / | -14.0% | / | 16.9%
COc1ccc(C(=O)C[n+]2cc(Br)cc3ccccc32)cc1[N+](=O)[O-] | -5.8 | 79.4µM* | / | -27.1% | / | 30.7%
COc1ccc(S(=O)(=O)Nc2nc3ccccc3nc2Nc2ccc3c(c2)OCO3)cc1 | / | / | 1.1% | -28.7% | -0.1% | /
CCOc1ccccc1NC(=O)C(Cc1ccccc1)NS(=O)(=O)c1ccc(Br)s1 (configuration not stated) | / | -16.8% | / | -1.1% | / | 37.5%
Cc1ccc(OCCNCC(O)COc2ccccc2)cc1 (configuration not stated) | 11.8 | 56.2µM* | / | 50.1µM* | / | -11.4%
COC(=O)C(CC(=O)O)NCc1ccco1 (configuration not stated) | -5.7 | 20µM* | 6.5% | ? | -11.9% | 3.4%
Oc1ccccc1/C=N/n1cnn(Cc2ccccc2Cl)c1=S | -26.6 | 17.8µM* | -1.5% | -20.1% | -1.7% | 2.5%
COc1cnc(-c2ccccn2)nc1Oc1ccccc1Cl | -2.7 | 11.9% | -7.8% | 50.1µM* | 2.3% | 34.0%
CC(C)c1ccc(NC(=O)[C@H]2CSCN2C(=O)[C@@H]2CCC(=O)N2)cc1 | 0.5 | 2.3% | / | -2.2% | / | 38.3%
CCC(C(=O)OCc1cc(=O)n2nc(C)sc2n1)c1ccccc1 (configuration not stated) | / | -8.0% | / | -6.4% | / | -0.9%
COc1ccc(N2CCN(C(CNC(=O)OCc3ccccc3)c3ccco3)CC2)cc1 (configuration not stated) | -5.0 | 39.8µM* | -20.6% | 39.8µM* | -0.3% | ?
CCc1ccc(CNC(=O)c2ccc3c(c2)nc2n3CCCCC2)cc1 | / | -22.4% | / | -2.6% | / | 11.8%[57 µM]
Cc1cc2nc(-c3ccc(OCc4ccccc4C)cc3)cc(C(F)(F)F)n2n1 | / | 64.2% | / | 17.2% | / | 86.4%
COc1ccc(Nc2cc3n(c(=O)n2)CCc2cc(OC)c(OC)cc2-3)cc1 | -20.7 | ? | / | -35.8% | / | 22.0%
O=C(O)CN(CCOCCOCCN(CC(=O)O)CC(=O)O)CC(=O)O | / | / | / | / | 0.1% | /
CC(C)c1ccccc1NC(=S)N1CCN(Cc2ccc3c(c2)OCO3)CC1 | 0.1 | -24.0% | 1.7%[11.4 µM] | ? | 13.5% | 10.2%

Screening results (PubChem BioAssay)
